In test [1] the target is T1, Ephrin type-A receptor 3 (Homo sapiens) (UniProt P29320).
T1 sequence (whole entry): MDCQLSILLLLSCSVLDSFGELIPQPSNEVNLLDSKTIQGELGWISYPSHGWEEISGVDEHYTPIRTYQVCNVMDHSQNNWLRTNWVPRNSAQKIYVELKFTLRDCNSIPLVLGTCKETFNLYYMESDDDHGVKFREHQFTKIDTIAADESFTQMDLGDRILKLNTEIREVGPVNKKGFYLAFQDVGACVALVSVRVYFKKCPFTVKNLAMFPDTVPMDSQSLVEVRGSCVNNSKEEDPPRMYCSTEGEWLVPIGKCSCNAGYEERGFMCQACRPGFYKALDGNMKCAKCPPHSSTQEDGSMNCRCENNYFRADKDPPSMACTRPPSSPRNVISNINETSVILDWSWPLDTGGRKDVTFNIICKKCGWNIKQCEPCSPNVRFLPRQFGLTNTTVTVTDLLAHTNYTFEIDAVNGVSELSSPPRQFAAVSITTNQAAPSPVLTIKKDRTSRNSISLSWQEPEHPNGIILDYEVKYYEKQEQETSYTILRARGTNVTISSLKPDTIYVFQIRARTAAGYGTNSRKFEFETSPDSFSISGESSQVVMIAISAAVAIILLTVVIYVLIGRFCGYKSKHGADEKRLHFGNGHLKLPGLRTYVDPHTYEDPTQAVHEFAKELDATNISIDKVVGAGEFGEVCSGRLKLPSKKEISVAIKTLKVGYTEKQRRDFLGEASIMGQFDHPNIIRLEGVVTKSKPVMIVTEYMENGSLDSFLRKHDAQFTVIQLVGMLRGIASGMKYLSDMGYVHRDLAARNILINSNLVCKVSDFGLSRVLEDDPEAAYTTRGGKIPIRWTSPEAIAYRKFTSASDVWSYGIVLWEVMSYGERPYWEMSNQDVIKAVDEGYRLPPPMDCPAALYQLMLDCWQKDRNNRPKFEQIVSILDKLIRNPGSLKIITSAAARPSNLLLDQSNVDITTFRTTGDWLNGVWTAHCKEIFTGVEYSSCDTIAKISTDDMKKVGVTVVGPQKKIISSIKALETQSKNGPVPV
The conditions noted are these: at 10 µM.

Test [2] has as its target Ephrin type-A receptor 4 (Homo sapiens) (UniProt P54764). The conditions noted are these: at 1 µM.
Test [3] shares this target. The conditions noted are these: at 10 µM.
The target in test [4] is Ephrin type-A receptor 5 (Homo sapiens) (UniProt P54756). The conditions noted are these: at 1 µM.
Sequence of Ephrin type-A receptor 5 (Homo sapiens) (P54756 whole entry): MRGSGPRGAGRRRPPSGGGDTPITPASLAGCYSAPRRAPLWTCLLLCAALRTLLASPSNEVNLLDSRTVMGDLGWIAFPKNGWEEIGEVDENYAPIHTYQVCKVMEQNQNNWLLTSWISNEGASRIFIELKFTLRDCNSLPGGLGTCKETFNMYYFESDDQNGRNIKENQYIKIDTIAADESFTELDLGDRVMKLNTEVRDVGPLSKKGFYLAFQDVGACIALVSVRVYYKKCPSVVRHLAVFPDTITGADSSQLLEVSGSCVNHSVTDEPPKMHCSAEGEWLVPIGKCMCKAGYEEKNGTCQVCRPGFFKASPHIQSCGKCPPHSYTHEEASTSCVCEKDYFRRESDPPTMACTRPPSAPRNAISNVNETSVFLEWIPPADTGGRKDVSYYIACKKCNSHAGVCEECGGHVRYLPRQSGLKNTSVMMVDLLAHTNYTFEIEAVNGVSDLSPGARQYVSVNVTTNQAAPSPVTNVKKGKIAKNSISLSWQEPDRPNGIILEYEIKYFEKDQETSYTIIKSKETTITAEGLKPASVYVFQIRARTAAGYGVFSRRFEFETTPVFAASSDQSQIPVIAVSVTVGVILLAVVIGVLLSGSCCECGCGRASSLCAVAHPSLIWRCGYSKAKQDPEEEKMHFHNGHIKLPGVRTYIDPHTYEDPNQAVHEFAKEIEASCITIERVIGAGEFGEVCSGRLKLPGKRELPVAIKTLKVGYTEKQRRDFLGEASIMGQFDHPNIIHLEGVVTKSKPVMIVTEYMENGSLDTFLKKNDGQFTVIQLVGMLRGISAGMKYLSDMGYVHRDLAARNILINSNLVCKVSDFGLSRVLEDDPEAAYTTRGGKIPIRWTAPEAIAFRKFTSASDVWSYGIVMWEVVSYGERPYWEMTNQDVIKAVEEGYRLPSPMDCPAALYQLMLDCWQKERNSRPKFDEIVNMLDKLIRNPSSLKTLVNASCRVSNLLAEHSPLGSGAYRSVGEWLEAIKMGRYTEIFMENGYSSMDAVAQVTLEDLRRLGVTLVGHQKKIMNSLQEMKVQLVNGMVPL
Test [5] has the same target. The conditions noted are these: at 10 µM.
Test [6] concerns the target T2, Ephrin type-B receptor 1 (Homo sapiens) (UniProt P54762).
T2 sequence (whole entry): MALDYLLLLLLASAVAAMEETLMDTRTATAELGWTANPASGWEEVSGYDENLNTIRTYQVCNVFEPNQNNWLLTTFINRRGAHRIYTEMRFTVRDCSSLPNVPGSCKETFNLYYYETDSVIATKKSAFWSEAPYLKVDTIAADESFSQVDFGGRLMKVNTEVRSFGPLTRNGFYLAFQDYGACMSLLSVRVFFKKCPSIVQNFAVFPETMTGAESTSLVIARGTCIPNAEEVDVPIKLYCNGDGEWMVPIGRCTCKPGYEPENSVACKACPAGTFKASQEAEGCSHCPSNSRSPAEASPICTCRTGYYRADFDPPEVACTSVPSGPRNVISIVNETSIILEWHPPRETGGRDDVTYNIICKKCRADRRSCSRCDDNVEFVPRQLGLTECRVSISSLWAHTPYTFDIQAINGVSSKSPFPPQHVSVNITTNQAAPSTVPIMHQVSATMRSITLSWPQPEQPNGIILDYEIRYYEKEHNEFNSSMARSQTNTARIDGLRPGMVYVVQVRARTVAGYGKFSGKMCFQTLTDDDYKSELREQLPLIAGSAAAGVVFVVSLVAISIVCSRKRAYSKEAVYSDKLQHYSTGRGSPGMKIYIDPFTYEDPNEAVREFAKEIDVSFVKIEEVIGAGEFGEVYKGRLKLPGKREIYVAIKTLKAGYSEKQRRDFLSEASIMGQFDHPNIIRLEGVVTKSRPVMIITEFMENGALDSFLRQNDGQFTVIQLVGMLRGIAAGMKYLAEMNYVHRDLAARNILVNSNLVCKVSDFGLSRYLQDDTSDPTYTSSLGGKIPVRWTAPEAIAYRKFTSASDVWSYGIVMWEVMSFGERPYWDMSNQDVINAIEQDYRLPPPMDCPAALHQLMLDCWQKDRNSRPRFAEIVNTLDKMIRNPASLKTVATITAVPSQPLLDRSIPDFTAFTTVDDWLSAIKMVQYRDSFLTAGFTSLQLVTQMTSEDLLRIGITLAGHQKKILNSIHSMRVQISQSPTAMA
The conditions noted are these: at 1 µM.

In test [7] the target is T2, Ephrin type-B receptor 1 (Homo sapiens). The conditions noted are these: at 10 µM.
Test [8] addresses T3, Ephrin type-B receptor 2 (Homo sapiens) (UniProt P29323).
T3 sequence (whole entry): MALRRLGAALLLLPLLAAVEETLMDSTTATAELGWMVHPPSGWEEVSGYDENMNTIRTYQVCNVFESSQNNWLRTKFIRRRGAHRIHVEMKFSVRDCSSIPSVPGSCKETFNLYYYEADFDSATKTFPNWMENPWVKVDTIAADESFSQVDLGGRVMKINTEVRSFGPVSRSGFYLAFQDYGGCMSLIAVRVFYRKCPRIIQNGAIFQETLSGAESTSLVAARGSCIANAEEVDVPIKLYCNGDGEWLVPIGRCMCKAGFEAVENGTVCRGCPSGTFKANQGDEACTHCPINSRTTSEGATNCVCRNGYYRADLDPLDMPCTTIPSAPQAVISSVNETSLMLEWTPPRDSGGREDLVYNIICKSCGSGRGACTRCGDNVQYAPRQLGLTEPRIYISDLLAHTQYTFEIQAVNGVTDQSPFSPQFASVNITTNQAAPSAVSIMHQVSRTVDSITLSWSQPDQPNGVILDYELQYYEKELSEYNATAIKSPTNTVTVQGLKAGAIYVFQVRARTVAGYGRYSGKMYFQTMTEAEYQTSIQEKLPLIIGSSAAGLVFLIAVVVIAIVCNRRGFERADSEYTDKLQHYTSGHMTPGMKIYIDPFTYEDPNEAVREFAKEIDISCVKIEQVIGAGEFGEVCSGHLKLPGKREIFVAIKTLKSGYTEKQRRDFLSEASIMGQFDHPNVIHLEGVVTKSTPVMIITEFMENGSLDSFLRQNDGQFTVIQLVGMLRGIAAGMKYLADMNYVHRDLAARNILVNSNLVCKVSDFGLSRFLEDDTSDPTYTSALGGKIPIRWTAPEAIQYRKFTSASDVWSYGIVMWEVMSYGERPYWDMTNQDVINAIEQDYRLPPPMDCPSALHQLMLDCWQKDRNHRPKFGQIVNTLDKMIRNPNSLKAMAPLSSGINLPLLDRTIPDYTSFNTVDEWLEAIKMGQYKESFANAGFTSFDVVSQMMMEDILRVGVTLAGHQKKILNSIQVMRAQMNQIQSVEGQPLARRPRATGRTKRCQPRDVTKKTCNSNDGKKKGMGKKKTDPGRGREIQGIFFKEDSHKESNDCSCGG
The conditions noted are these: at 1 µM.

In test [9] the target is T3, Ephrin type-B receptor 2 (Homo sapiens). The conditions noted are these: at 10 µM.
For test [10], the target named is Receptor tyrosine-protein kinase erbB-4 (Homo sapiens) (UniProt Q15303). The conditions noted are these: at 1 µM.
Sequence of Receptor tyrosine-protein kinase erbB-4 (Homo sapiens) (Q15303 whole entry): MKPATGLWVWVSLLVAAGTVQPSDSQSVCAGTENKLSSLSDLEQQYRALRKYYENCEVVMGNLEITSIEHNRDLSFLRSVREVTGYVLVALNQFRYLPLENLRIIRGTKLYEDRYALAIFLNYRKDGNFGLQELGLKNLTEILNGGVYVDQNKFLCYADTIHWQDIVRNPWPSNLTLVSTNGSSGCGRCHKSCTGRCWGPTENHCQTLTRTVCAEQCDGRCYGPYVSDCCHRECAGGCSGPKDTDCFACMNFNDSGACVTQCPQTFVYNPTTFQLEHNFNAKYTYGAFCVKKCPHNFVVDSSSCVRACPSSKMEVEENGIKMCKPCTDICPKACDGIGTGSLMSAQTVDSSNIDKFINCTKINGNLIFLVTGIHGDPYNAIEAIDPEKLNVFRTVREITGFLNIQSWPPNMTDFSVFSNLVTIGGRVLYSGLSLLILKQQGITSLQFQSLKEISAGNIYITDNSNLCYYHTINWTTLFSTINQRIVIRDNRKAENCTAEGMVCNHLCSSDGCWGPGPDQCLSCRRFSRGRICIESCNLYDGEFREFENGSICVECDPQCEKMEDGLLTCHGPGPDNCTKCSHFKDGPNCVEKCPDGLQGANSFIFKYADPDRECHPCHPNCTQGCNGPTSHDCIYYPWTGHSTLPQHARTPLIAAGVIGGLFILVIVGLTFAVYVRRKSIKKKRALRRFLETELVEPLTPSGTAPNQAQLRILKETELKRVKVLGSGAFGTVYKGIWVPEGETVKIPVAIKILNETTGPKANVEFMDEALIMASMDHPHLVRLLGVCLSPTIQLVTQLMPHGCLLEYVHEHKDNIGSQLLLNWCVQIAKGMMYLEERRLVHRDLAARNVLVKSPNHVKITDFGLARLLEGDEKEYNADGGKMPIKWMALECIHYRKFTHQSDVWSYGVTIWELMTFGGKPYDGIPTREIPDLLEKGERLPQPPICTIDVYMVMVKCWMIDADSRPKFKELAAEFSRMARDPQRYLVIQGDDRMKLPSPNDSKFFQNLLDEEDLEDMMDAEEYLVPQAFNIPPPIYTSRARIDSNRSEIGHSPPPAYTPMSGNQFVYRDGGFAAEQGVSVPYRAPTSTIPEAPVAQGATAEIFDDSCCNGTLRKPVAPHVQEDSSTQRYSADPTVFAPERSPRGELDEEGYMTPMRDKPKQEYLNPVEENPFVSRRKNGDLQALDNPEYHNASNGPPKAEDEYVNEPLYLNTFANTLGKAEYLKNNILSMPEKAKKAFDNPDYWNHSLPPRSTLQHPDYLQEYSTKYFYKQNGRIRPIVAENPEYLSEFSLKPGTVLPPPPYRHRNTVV
Test [11] shares this target. The conditions noted are these: at 10 µM.

Sequence of Ephrin type-A receptor 4 (Homo sapiens) (P54764 whole entry): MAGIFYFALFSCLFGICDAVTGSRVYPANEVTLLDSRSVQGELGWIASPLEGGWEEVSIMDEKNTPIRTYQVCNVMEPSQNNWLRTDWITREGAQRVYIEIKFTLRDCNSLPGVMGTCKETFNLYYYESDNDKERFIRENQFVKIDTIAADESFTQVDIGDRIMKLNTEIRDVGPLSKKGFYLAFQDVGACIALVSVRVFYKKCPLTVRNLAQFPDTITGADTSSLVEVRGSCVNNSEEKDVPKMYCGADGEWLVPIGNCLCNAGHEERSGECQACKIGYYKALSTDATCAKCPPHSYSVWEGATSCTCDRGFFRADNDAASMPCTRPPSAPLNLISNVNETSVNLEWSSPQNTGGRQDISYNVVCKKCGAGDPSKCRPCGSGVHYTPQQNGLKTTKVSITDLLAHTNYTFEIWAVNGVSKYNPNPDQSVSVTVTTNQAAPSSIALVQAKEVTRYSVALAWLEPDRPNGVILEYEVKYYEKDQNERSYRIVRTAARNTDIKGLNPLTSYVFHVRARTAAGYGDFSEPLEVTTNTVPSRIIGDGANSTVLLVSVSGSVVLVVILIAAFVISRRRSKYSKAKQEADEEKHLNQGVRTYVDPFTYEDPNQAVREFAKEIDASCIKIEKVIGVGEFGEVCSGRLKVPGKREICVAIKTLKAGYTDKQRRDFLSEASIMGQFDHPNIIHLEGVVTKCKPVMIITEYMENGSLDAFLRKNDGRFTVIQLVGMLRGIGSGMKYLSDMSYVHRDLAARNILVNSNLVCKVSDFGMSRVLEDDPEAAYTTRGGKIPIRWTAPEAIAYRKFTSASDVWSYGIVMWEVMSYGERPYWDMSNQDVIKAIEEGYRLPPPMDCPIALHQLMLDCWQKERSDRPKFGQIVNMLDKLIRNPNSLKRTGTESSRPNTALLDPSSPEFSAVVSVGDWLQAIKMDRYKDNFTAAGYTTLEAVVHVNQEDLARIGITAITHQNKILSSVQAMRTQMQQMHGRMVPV

Turning to `N#Cc1cnc2cnc(NCc3cccnc3)cc2c1Nc1ccc(F)c(Cl)c1`, the residual activity in test [1] worked out at 72%; in [2] it was 103%; in test [3], 76%; in [4] it was 56%; in [5], 46%; in test [6], 100%. Also, the residual activity in [7] was 89%; in test [8], 99%; in test [9] it was 100%; in test [10] it was 132%; in test [11] it was 128%.

As usually defined, the residual activity is the signal under treatment as a percentage of the control signal.

(Values after ChEMBL document CHEMBL2218924, “A broad activity screen in support of a chemogenomic map for kinase signalling research and drug discovery” (Biochem J, 2013).)
